The text below walks through data of PubChem BioAssay (NCI).

About 83,000 compounds went through this panel and 20% of them were active in at least one assay; those are over-represented in the sample as a whole.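 Percent growth is the endpoint: 0 to 100 indicates growth inhibition (40 means 60% inhibition), 0 means no net growth, and negative values indicate cell death.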 A number with no mark means an inactive call. Calls of active or inactive are those of the source. Rule for the calls: active = growth percent below 10; inactive = the rest.

Some test systems named below: NCI-H23 lung; NCI-H226 lung; NCI-H322M lung; HOP-62 NSCLC; NCI-H460 lung; HOP-92 NSCLC; NCI-H522 lung; A549/ATCC NSCLC; 786-0 renal; COLO 205 colon; DU-145 prostate; K-562 leukemia; MALME-3M melanoma; MDA-MB-231 breast; RXF 393 renal; SF-268 CNS; SF-295 CNS; SF-539 CNS; UACC-257 melanoma; M14 melanoma.
What all share (test): NCI-60 one-dose screen, 48 h (100 = growth as untreated, 0 = no growth, -100 = all killed)
Holding throughout (settings): 10 µM unless noted

For `Cc1cnc(Nc2ccc(OCCN3CCCC3)cc2)nc1Nc1cccc(S(=O)(=O)NC(C)(C)C)c1`, the growth in the experiment with NCI-H23 lung is 15.8%; with NCI-H226 lung it was -61.9% (active); in the experiment with NCI-H322M lung, 28%; in the experiment on HOP-62 NSCLC it was -8.87% (active); in the experiment with NCI-H460 lung, 10.4%; in the experiment on HOP-92 NSCLC, -72.1% (active). Also, the growth in the experiment on NCI-H522 lung was -46.4% (active); with A549/ATCC NSCLC, -53.6% (active); in the experiment on 786-0 renal, -84.8% (active); in the experiment with COLO 205 colon, -67.6% (active); with DU-145 prostate it was 17.6%; in the experiment on K-562 leukemia, 1.89% (active). In addition, the growth in the experiment with MALME-3M melanoma was -34.1% (active); with MDA-MB-231 breast it was 6.69% (active); in the experiment with RXF 393 renal, -86.7% (active); in the experiment with SF-268 CNS it was -10.9% (active); in the experiment with SF-295 CNS, 15.5%; in the experiment on SF-539 CNS, -83.2% (active). The growth in the experiment on UACC-257 melanoma was -78.9% (active); in the experiment on M14 melanoma, -48% (active).
Turning to `Cn1cc(-c2ccc(F)c(C(F)(F)F)c2)nc1C1CCN(c2ncnc3[nH]ncc23)CC1`, the growth in the experiment with NCI-H23 lung was 72.3%; in the experiment on NCI-H226 lung, 55.3%; in the experiment on NCI-H322M lung it was 75.3%; with HOP-62 NSCLC, 52.1%; in the experiment on NCI-H460 lung it was 76.9%; with HOP-92 NSCLC, 65.3%. Also, the growth in the experiment with NCI-H522 lung was 47.8%; in the experiment with A549/ATCC NSCLC, 50.4%; in the experiment with 786-0 renal, 69.1%; in the experiment with COLO 205 colon, 84.4%; in the experiment with DU-145 prostate, 77.3%; in the experiment with K-562 leukemia it was 77.8%. The growth was 76.5% in the experiment with MALME-3M melanoma; 72.5% in the experiment with MDA-MB-231 breast; 56.7% in the experiment on RXF 393 renal; 44.7% in the experiment with SF-268 CNS; 70.8% in the experiment on SF-295 CNS; 51.5% with SF-539 CNS. The figures for the growth in the experiment on UACC-257 melanoma and in the experiment with M14 melanoma were 74.3% and 83.4%, respectively.
Turning to `CN1CCN(c2ccc(C(=O)Nc3n[nH]c4ccc(Cc5cc(F)cc(F)c5)cc34)c(NC3CCOCC3)c2)CC1`, the growth is 11% in the experiment on NCI-H23 lung; -5.76% (active) in the experiment on NCI-H226 lung; 33.8% with NCI-H322M lung; -34.8% (active) in the experiment on HOP-62 NSCLC; -80.3% (active) in the experiment on NCI-H460 lung; -68.6% (active) in the experiment on HOP-92 NSCLC. Further, the growth in the experiment with NCI-H522 lung was -70.6% (active); in the experiment on A549/ATCC NSCLC, -51.7% (active); in the experiment on 786-0 renal it was -95.1% (active); in the experiment on COLO 205 colon it was -73.6% (active); with DU-145 prostate, 19.7%; with K-562 leukemia it was -47.8% (active). Besides, the growth in the experiment on MALME-3M melanoma is -83.4% (active); in the experiment with MDA-MB-231 breast, -68.7% (active); in the experiment with RXF 393 renal it was -90.5% (active); in the experiment with SF-268 CNS, -60.5% (active); in the experiment with SF-295 CNS, -70.4% (active); in the experiment with SF-539 CNS it was -92.4% (active). Moreover, the growth in the experiment on UACC-257 melanoma was -85.4% (active).
Turning to `COc1cc2nccc(Oc3ccc(NC(=O)Nc4cc(C)on4)c(Cl)c3)c2cc1OC`, the growth is 28.8% in the experiment on NCI-H23 lung; 23.1% in the experiment on NCI-H226 lung; 32.9% with NCI-H322M lung; 18.4% in the experiment with HOP-62 NSCLC; 14.5% in the experiment on NCI-H460 lung; -55.9% (active) in the experiment with HOP-92 NSCLC. Moreover, the growth with NCI-H522 lung was 11.1%; in the experiment on A549/ATCC NSCLC, 4.95% (active); with 786-0 renal it was 16.1%; with COLO 205 colon it was -25.4% (active); with DU-145 prostate it was 31.2%; in the experiment with K-562 leukemia, 5.94% (active). In addition, the growth in the experiment with MALME-3M melanoma is 20.4%; in the experiment on MDA-MB-231 breast it was 10%; with RXF 393 renal, -28.9% (active); in the experiment with SF-268 CNS, 21.7%; with SF-295 CNS, 19%; with SF-539 CNS it was -50.3% (active). In addition, the growth in the experiment with UACC-257 melanoma is 19.6%; with M14 melanoma it was 7.27% (active).
Consider `CC[C@H](CO)Nc1nc(NCc2ccccc2)c2ncn(C(C)C)c2n1`, for which the growth in the experiment on NCI-H23 lung is 63.5%; in the experiment on NCI-H226 lung, 76%; with NCI-H322M lung it was 61.3%; in the experiment on HOP-62 NSCLC, 48.2%; with NCI-H460 lung it was 47.8%; with HOP-92 NSCLC, 65.4%. For the same compound, the growth with NCI-H522 lung was 48.8%; in the experiment on A549/ATCC NSCLC, 56%; in the experiment on 786-0 renal, 57.6%; with COLO 205 colon, 47.1%; with DU-145 prostate it was 53.9%; with K-562 leukemia it was 58.5%. For the same compound, the growth with MALME-3M melanoma is 87.4%; in the experiment on MDA-MB-231 breast, 75.6%; in the experiment on RXF 393 renal, -22.3% (active); in the experiment with SF-268 CNS, 70.9%; in the experiment with SF-295 CNS, 59.8%; in the experiment on SF-539 CNS, 57.2%. The growth in the experiment on UACC-257 melanoma is 91.6%.
Take `O=C(CNc1nc(-c2ccc(Cl)cc2)cs1)Nc1ccc(-c2nc3ccccc3s2)cc1`: the growth in the experiment with NCI-H23 lung was 87.6%; in the experiment with NCI-H226 lung, 80.3%; with NCI-H322M lung it was 91.6%; in the experiment on HOP-62 NSCLC, 106%; in the experiment with NCI-H460 lung it was 91.3%; in the experiment on HOP-92 NSCLC, 92.9%. For the same compound, the growth in the experiment with NCI-H522 lung is 93.1%; in the experiment with A549/ATCC NSCLC, 99%; in the experiment on 786-0 renal it was 109%; in the experiment with COLO 205 colon, 93.8%; in the experiment with DU-145 prostate, 95%; in the experiment on K-562 leukemia it was 96.4%. Also, the growth with MALME-3M melanoma is 102%; with MDA-MB-231 breast it was 84.7%; with RXF 393 renal, 106%; in the experiment on SF-268 CNS, 90.8%; in the experiment with SF-295 CNS, 98.6%; in the experiment with SF-539 CNS it was 97%. In the experiment with UACC-257 melanoma, the growth is 100%.
On to `Cc1nc(-c2cn3c(n2)-c2ccc(-c4cnn(C(C)(C)C(N)=O)c4)cc2OCC3)n(C(C)C)n1`, for which the growth in the experiment with NCI-H23 lung was 54.5%; in the experiment with NCI-H226 lung it was 32.7%; in the experiment on NCI-H322M lung, 2.09% (active); in the experiment on HOP-62 NSCLC it was 31.2%; with NCI-H460 lung, 18.7%; with HOP-92 NSCLC, 0.115% (active). The growth in the experiment on NCI-H522 lung was 36.1%; in the experiment on A549/ATCC NSCLC it was 8.09% (active); in the experiment with 786-0 renal, 7.76% (active); with COLO 205 colon, 13.5%; with DU-145 prostate it was 28.7%; with K-562 leukemia it was 51%. In addition, the growth in the experiment with MALME-3M melanoma is 11.1%; in the experiment with MDA-MB-231 breast, 31.8%; with RXF 393 renal, -28.1% (active); in the experiment on SF-268 CNS, 33.1%; with SF-295 CNS, 3.66% (active); with SF-539 CNS it was -19.5% (active). The growth in the experiment with UACC-257 melanoma is 20.2%; in the experiment with M14 melanoma, 40.5%.
